Results published in publication PMC7862700, “An all-to-all approach to the identification of sequence-specific readers for epigenetic DNA modifications on cytosine”.

Experiments:
Experiment in all cases: DAPPL (digital affinity profiling via proximity ligation, sequencing); 10 mM Tris-HCl pH 7.5, 50 mM NaCl, 1 mM DTT, 4% glycerol, room temperature, 30 min; GST-TFs on glutathione beads, 16-mer random dsDNA library, 0.1% formaldehyde crosslink after washing; high values mean tight binding
Conditions in all cases: protein: recombinant; tags: N-terminal GST; dsDNA, one strand shown
ELK1 = biological target: T1, ELK1 (Homo sapiens, UniProt P19419 1-428)
T1 sequence: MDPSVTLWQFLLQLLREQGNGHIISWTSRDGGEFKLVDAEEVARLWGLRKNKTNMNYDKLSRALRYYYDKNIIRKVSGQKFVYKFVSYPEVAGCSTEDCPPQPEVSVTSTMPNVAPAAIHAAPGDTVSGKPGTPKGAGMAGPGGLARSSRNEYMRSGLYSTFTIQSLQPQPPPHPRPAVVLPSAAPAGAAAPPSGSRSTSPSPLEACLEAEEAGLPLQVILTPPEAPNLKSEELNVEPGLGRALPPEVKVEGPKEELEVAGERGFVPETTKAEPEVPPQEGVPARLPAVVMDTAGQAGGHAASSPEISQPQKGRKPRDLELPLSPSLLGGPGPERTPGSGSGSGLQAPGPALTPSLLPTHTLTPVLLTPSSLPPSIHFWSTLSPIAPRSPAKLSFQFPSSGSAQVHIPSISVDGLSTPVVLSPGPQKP
Procedure, shortened: (§1)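 GST fusions of human transcription factors were expressed in yeast and captured with glutathione beads. Once given DNA barcodes and pooled alongside a tag-only sample, they were incubated for 30 min at room temperature with 200 nmole of a random double-stranded 16-mer DNA library in Tris/NaCl/DTT/glycerol buffer, then washed, crosslinked (0.1% formaldehyde), proximity-ligated, PCR-amplified and sequenced on an Illumina NextSeq500. The binding signal of each hexamer is its read frequency for a factor divided by its frequency for the tag-only sample.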

GABPA = biological target: T2, GABPA (Homo sapiens, UniProt Q06546 1-454)
T2 sequence: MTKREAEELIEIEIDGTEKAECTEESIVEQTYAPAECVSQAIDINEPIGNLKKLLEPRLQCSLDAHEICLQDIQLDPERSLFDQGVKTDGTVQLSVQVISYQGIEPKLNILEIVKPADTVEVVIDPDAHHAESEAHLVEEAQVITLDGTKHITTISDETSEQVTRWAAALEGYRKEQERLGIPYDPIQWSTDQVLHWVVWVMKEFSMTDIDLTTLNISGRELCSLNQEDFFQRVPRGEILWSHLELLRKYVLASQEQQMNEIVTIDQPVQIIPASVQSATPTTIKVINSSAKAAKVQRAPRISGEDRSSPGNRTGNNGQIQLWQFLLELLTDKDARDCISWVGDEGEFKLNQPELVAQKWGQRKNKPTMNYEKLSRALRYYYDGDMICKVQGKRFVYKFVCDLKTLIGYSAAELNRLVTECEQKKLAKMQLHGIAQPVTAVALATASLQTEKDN
Procedure, shortened: as §1

ERG = biological target: T3, ERG (Homo sapiens, UniProt P11308 1-479)
T3 sequence: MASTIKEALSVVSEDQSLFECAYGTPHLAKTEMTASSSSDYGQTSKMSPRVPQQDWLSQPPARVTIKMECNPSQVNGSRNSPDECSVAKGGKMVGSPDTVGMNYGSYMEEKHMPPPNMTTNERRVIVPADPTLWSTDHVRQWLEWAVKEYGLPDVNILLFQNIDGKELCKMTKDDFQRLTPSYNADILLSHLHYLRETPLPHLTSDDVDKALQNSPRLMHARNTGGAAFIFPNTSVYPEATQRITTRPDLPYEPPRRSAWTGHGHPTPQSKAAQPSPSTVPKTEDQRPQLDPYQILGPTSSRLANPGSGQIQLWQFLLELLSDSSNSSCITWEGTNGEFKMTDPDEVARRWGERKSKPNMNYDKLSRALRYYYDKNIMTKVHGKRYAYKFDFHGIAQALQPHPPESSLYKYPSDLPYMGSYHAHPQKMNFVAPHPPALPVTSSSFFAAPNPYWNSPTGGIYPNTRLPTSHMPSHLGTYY
Procedure, shortened: as §1

ELF1 = ELF1 (Homo sapiens, UniProt P32519 1-619)
Sequence of ELF1 (P32519 whole entry): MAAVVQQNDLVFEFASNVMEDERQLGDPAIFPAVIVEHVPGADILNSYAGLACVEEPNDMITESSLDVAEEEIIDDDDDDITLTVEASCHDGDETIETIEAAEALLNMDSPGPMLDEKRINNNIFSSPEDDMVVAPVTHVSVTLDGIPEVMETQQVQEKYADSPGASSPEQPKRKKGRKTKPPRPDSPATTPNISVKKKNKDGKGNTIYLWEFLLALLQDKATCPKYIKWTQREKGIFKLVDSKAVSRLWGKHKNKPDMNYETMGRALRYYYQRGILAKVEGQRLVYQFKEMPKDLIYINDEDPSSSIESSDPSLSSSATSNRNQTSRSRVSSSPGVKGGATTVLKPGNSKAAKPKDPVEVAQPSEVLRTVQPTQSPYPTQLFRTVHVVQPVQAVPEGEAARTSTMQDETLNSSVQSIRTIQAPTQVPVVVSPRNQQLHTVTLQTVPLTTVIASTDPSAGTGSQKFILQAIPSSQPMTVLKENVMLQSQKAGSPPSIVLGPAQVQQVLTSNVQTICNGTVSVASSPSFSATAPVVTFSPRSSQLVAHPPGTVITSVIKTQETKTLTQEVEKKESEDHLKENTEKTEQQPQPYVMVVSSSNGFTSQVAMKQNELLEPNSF
Procedure, shortened: as §1

EHF = biological target: T4, EHF (Homo sapiens, UniProt Q9NZC4 1-300)
T4 sequence: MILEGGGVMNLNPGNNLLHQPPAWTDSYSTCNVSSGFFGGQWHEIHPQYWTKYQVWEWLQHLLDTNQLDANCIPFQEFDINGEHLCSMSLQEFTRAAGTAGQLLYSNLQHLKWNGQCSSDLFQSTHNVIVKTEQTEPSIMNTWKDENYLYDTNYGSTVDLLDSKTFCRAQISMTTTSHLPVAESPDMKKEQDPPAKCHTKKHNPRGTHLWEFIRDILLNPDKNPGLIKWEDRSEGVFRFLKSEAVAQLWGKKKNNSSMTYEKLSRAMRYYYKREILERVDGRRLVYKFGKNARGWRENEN
Procedure, shortened: as §1

SPIB = SPIB (Homo sapiens, UniProt Q01892 1-262)
Sequence of SPIB (Q01892 whole entry): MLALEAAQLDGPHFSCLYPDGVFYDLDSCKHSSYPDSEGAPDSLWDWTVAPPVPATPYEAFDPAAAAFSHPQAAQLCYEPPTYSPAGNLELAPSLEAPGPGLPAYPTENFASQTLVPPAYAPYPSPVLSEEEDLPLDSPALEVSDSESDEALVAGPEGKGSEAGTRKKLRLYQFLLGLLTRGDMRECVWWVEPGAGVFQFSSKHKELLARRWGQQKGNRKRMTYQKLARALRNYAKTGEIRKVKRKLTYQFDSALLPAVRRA
Procedure, shortened: as §1

ELK3 = biological target: T5, ELK3 (Homo sapiens, UniProt P41970 1-407)
T5 sequence: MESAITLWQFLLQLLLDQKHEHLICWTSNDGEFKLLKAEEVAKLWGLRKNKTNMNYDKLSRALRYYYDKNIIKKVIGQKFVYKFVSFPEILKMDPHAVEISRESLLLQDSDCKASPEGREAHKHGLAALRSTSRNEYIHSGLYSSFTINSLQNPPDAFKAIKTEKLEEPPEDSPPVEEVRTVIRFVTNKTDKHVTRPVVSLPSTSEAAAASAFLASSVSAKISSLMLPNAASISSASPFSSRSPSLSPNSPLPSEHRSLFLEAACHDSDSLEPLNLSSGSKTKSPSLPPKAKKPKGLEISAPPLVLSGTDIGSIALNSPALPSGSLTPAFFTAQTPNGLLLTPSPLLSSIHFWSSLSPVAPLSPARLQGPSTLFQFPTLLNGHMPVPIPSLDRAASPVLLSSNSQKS
Procedure, shortened: as §1

FEV = biological target: T6, FEV (Homo sapiens, UniProt Q99581 1-238)
T6 sequence: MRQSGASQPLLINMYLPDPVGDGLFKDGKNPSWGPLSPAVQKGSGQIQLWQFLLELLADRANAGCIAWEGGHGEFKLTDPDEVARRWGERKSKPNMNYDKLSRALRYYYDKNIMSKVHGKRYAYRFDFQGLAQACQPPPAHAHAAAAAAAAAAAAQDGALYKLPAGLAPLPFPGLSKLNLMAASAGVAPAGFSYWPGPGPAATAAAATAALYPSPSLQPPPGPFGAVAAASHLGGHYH
Procedure, shortened: as §1

ETV5 = ETV5 (Homo sapiens, UniProt P41161 1-510)
Sequence of ETV5 (P41161 whole entry): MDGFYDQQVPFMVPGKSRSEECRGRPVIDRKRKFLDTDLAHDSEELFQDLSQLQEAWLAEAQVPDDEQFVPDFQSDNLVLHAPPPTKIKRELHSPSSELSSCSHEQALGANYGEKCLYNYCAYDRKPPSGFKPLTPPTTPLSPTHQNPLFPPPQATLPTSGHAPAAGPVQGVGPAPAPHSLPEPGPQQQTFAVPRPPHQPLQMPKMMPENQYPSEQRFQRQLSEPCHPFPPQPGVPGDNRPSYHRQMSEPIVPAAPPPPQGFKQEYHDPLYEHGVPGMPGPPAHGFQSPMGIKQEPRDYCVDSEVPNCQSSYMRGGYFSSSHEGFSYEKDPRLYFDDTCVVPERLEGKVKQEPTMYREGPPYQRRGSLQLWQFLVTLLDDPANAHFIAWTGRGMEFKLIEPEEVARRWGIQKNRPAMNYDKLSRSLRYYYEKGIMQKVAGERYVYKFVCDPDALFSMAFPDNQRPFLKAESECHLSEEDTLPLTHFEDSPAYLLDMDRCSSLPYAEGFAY
Procedure, shortened: as §1

ELF4 = ELF4 (Homo sapiens, UniProt Q99607 1-663)
Sequence of ELF4 (Q99607 whole entry): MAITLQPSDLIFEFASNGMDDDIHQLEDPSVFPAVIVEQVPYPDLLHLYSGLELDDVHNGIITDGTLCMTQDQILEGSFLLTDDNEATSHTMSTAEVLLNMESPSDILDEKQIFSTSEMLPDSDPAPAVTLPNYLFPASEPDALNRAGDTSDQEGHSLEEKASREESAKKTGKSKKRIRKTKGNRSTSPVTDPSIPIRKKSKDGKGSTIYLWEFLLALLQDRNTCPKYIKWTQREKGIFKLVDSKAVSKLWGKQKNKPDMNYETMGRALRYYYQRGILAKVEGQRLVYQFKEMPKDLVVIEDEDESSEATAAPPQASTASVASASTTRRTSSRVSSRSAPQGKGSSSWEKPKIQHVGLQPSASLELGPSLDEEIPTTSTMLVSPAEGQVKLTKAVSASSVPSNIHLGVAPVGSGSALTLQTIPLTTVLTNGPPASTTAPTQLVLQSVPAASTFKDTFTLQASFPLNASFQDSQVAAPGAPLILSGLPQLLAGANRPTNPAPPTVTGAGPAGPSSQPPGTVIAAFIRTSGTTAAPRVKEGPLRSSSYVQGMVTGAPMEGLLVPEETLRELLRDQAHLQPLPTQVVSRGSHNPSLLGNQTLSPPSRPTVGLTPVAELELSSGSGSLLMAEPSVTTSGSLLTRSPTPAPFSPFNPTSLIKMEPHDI
Procedure, shortened: as §1

Q: Which results are given for CACAGC?
A: binding signal (ELK1): 1.09 fold enrichment (6-mer frequency, TF over GST control); binding signal (GABPA): 1.02 fold enrichment (6-mer frequency, TF over GST control); binding signal (ERG): 1.03 fold enrichment (6-mer frequency, TF over GST control); binding signal (ELF1): 1.11 fold enrichment (6-mer frequency, TF over GST control); binding signal (EHF): 1.02 fold enrichment (6-mer frequency, TF over GST control); binding signal (SPIB): 1.05 fold enrichment (6-mer frequency, TF over GST control); binding signal (ELK3): 1.07 fold enrichment (6-mer frequency, TF over GST control); binding signal (FEV): 1.03 fold enrichment (6-mer frequency, TF over GST control); binding signal (ETV5): 1.01 fold enrichment (6-mer frequency, TF over GST control); binding signal (ELF4): 1.08 fold enrichment (6-mer frequency, TF over GST control)
